Screening data deposited in PubChem BioAssay by The Scripps Research Institute Molecular Screening Center.
M1 PAM parental – nonselective calcium activators in parental CHO-K1 cells, primary screen, counter-screen for M1 PAM project, cell-based, Fluo-8 calcium fluorescence, full deck, 1536-well; ATP EC20; 0% at ATP EC20, 100% at ATP max; activation, % at 3 µM; 360,000 compounds, 0.02% hits; AID 602247, 2012;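 active means activation above the run cutoff, the mean activation of all test compounds plus 3 SD, cut at about 40% in these data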;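 further: peak over basal fluorescence ratio in a 140 s read after ATP addition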
CHRM1 PAM – human M1 muscarinic receptor positive allosteric modulators, primary screen, CHO-K1 cells, Fluo-8 calcium fluorescence, 1536-well. CHO-K1 hM1, ACh EC20; 0% = ACh EC20, 100% = maximal ACh. activation, % at 3 µM. 360,000 compounds, 0.088% hits. AID 588819, 2011; in the data active means activation above about 19%, passing the limit was not always enough
Target sequence (P11229 whole entry, looked up): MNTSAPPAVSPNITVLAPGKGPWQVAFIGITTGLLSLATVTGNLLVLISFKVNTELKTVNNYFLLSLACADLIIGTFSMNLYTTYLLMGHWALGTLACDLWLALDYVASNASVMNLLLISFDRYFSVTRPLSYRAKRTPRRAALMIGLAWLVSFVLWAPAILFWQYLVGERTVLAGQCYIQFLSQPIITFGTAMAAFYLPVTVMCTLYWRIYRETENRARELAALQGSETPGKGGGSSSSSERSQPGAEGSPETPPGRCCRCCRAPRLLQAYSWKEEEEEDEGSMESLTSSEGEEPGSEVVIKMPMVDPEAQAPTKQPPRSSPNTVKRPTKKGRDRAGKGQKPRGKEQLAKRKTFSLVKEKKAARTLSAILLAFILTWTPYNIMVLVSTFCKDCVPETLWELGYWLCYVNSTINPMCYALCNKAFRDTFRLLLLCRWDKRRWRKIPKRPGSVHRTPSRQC
CHRM1 antagonist – human M1 muscarinic receptor antagonists, primary screen, CHO-K1 cells, Fluo-8 calcium fluorescence, 1536-well | 360,000 compounds, 1.3% hits | CHO-K1 hM1, ACh EC80 antagonist | inhibition, % at 3 µM | Muscarinic acetylcholine receptor M1 (Homo sapiens), P11229;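 active means percent inhibition above its own plate's cutoff, namely the mean of that plate's compound wells plus 3 SD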;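 further: peak over basal fluorescence ratio during 140 s after agonist addition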
CHRM1 agonist – human M1 muscarinic receptor agonists, primary screen, Fluo-8 calcium fluorescence, CHO-K1 cells, HTS. Muscarinic acetylcholine receptor M1 (Homo sapiens), P11229. CHO-K1 hM1, agonist mode; 0% DMSO, 100% acetylcholine EC100. activation, % at 3 µM. 360,000 compounds, 0.33% hits;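 active means activation above the run's mean compound activation plus 3 SD, cut at about 16% in these data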;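 further: peak over basal fluorescence ratio within a 140 s kinetic read after compound addition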
CHO-K1 Ca antag – M1 antagonist counterscreen hit in parental CHO-K1 cells; ATP-induced calcium, Fluo-8 fluorescence; inhibition, % at 3 µM; 360,000 compounds, 0.6% hits;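 active means inhibition above a per-plate cutoff, the plate's mean sample inhibition plus 3 SD, cut at about 24% in these data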
M1 ag parental – counter-screen for M1 agonists: effect in parental CHO-K1 cells; Fluo-8 calcium fluorescence; scaled to maximal ATP response, vehicle zero; activation, % at 3 µM; 360,000 compounds, 0.48% hits; AID 602248, 2012; in the data active means activation above about 15%;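 further: untransfected CHO-K1 host cells lacking M1 receptor as counterscreen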
Numbers stand for hits; 0 = inactive. Compounds with a hit are over-represented: about 2.3% of the library has one in this group of screens.

SMILES	M1 PAM parental	CHRM1 PAM	CHRM1 antagonist	CHRM1 agonist	CHO-K1 Ca antag	M1 ag parental
O=C(c1ccncc1)N1CCN(CCc2ccccc2)CC1	0	0	0	0	0	0
CCOC(=O)/C(CCC[N+](C)(CC)CC)=N\O	0	0	91.2	0	0	0
Cc1ccc2nc(SCC(=O)N3CCC(Cc4ccccc4)CC3)nc(=O)n2c1	0	0	0	20.0	0	0
CCOC(=O)c1cnc2c(C(=O)OC)cccc2c1NCCN1CCOCC1	0	0	0	0	0	0
COc1cc(/C=C2\SC(=S)N(NC(=O)c3cccc(O)c3)C2=O)ccc1O	0	0	0	16	0	0
Cc1ccc(NC(=O)N(CCCN2CCOCC2)Cc2cccs2)cc1C	0	32	0	0	0	0
OCC1(Cc2ccccc2F)CCCN(CCc2ccccc2)C1 (centres undefined)	0	0	31.1	0	0	0
CC(=O)Nc1ccc(S(=O)(=O)N(C)c2ccc(OCC(=O)Nc3ccccc3C(C)=O)cc2)cc1	0	0	36	0	0	0
COc1cc(C2=NOC(C(=O)Nc3ccc4c(c3)OCO4)C2)cc(OC)c1OC (centres undefined)	0	0	0	0	0	18
COc1ccc(N(Cc2ccccc2)C(=O)CSc2nnc(Cn3nnc4ccccc43)o2)cc1	0	0	0	0	0	0
CCCN(CC(=O)Nc1ccccc1OC)C(=O)Cn1c(=O)oc2ccccc21	0	0	0	0	0	0
COc1ccc(NC(=O)N2C3CCCC2CC(NC(=O)c2ccccc2)C3)cc1 (centres undefined)	0	0	0	0	0	0
Cc1ccccc1OCC(=O)OC1CCN(C)CC1	0	0	32	0	0	0
C=C1C(=O)OCC2C(C(=O)O)=CC3C(C)C(C)=CC123 (centres undefined)	0	0	0	0	0	0
CCOc1ccc(NC(=S)N2CCC(C(=O)c3ccc(OC)cc3)CC2)cc1	0	28.7	0	0	0	0
COc1ccc(C2C(C#N)=C(SCC(=O)Nc3ccc(C)cc3)NC3=C2C(=O)CC(C)(C)C3)cc1 (centres undefined)	0	0	85	21	0	0
CCOc1ccccc1C1C(C(N)=O)=C(C)Nc2nc(CCCO)nn21 (centres undefined)	0	0	0	0	27	0
C=C1C(=O)[C@]23C[C@H]1CCC2[C@@]1(C)C(C[C@@H]3O)[C@](C)(C(=O)OC)CC[C@@H]1OC(C)=O (some centres undefined)	0	0	52.0	0	29.3	0
COc1cccc(OC)c1C(=O)Nn1c(-c2cccs2)nc2ccccc2c1=O	0	0	0	0	0	0
CCCCC(=O)NC(=S)NNC(=O)c1ccc(Cl)cc1Cl	0	0	0	25	0	26
O=C(c1ccccc1F)N1CCN(Cc2ccc3c(c2)OCO3)CC1	0	0	0	0	0	0
COc1ccccc1NC(=S)NCC1CCCO1 (centres undefined)	0	0	0	0	24.4	0
CCOC(=O)N1C(=O)NC(=O)C1c1ccc(OC)cc1 (centres undefined)	0	0	0	0	0	0
CCOC(=O)c1cn(Cc2ccc(C)cc2)c2cc(F)ccc2c1=O	0	0	0	17	0	0
CCOC(=O)C1CCCN(C(=O)CCCn2nnnc2CN2CCC(C)CC2)C1 (centres undefined)	0	0	0	22	0	0
Cc1ccc(OC/C(=N\O)C(C)(C)C)c([N+](=O)[O-])c1	0	0	0	0	0	0
Cc1cc(OCC(=O)Nc2ccc3oc(-c4ccncc4)nc3c2)ccc1Cl	0	0	0	0	0	0
O=C(C(=O)N1CCOCC1)c1cn(CCOc2ccccc2)c2ccccc12	0	0	0	0	0	0
CN(C)N(Cc1ccccc1)C(=O)C(O)(c1ccccc1)c1ccccc1	0	0	0	0	0	0
CC(C)CN1C(=O)C(=O)N(CC(=O)c2ccc3c(c2)CCCC3)C1=O	0	0	0	0	0	0
